Experimental findings from publication PMC7862700, “An all-to-all approach to the identification of sequence-specific readers for epigenetic DNA modifications on cytosine” are described below.

Sequence of SPIB (Q01892 whole entry): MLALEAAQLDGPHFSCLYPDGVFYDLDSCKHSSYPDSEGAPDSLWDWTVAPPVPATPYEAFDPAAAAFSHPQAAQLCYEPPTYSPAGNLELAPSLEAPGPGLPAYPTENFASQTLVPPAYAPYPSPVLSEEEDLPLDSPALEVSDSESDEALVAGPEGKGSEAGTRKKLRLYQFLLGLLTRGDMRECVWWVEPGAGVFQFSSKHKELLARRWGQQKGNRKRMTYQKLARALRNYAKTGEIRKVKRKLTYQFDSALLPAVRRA
Sequence of ETV1 (P50549 whole entry): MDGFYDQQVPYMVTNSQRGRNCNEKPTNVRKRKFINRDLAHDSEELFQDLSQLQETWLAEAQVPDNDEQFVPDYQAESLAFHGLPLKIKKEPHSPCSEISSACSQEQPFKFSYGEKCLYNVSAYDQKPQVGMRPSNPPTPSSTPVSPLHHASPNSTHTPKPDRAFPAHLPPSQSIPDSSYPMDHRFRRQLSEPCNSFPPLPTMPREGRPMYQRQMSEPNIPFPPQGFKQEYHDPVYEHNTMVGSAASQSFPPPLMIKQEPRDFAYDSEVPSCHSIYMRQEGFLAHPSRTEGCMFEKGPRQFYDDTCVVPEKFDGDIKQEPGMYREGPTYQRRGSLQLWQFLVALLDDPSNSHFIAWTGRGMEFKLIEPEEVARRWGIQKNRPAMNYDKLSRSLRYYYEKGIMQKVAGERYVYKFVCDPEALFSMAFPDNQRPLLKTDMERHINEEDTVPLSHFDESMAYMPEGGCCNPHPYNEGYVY

For one assay, the target named is T1, GABPA (Homo sapiens, UniProt Q06546 1-454).
T1 sequence: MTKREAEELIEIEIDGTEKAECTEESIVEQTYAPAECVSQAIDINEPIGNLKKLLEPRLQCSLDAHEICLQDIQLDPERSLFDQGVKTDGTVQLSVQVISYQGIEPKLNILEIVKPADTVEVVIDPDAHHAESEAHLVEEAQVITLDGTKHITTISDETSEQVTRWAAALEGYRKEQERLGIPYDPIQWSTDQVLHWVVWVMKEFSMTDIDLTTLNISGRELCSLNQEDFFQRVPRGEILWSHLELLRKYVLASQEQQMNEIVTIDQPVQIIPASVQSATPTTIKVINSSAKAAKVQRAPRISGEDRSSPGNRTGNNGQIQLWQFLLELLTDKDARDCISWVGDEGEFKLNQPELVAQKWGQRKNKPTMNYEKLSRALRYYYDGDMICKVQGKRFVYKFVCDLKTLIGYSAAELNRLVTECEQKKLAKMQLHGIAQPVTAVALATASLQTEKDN
The assay can be described thus: DAPPL (digital affinity profiling via proximity ligation, sequencing); 10 mM Tris-HCl pH 7.5, 50 mM NaCl, 1 mM DTT, 4% glycerol, room temperature, 30 min; GST-TFs on glutathione beads, 16-mer random dsDNA library, 0.1% formaldehyde crosslink after washing; high values mean tight binding. The note with it: protein: recombinant; tags: N-terminal GST; dsDNA, one strand shown. The method in brief: (§1)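 Pools of DNA-barcoded human transcription factors, expressed in yeast as GST fusions on glutathione beads and combined with a tag-only sample, were incubated with 200 nmole of a 16-mer random double-stranded DNA library. Incubation took 30 min at room temperature in Tris/NaCl/DTT/glycerol buffer and was followed by washing, 0.1% formaldehyde crosslinking, proximity ligation (BsaI/T4 ligase, 1 h, 37 °C), PCR amplification and sequencing on an Illumina NextSeq500. Binding signal is the ratio of a hexamer's read frequency for a factor to its frequency for the tag-only sample.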
As to AGGACT, the binding signal was 1.05 fold enrichment (6-mer frequency, TF over GST control).
Same read-out and setting: in the case of GCAACG it was 1.03 fold enrichment (6-mer frequency, TF over GST control); in that of TCGCCA, 1 fold enrichment (6-mer frequency, TF over GST control); in that of GGGCTG, 1.03 fold enrichment (6-mer frequency, TF over GST control).
On the same count and under the same terms, in the case of GGCCAC it was 1.02 fold enrichment (6-mer frequency, TF over GST control); in that of GTCTGC, 1.01 fold enrichment (6-mer frequency, TF over GST control).

Another assay has as its target T2, ERG (Homo sapiens, UniProt P11308 1-479).
T2 sequence: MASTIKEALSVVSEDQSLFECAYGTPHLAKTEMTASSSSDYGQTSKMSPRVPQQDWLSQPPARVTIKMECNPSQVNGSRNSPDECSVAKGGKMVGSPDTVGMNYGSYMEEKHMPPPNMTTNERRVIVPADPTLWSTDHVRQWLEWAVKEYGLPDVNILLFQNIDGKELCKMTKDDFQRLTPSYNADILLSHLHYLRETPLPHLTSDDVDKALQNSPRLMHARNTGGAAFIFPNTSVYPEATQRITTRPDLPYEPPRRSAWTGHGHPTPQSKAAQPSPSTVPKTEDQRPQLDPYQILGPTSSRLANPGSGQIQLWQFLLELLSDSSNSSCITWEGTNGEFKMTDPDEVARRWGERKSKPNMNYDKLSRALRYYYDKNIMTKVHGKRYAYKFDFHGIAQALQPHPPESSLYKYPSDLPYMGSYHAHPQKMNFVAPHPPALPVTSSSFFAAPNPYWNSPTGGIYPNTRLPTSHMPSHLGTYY
The assay is described as above. The note with it: protein: recombinant; tags: N-terminal GST; dsDNA, one strand shown. Summed up: as §1
For GCAACG, the binding signal was 1 fold enrichment (6-mer frequency, TF over GST control).
As for GAACAG, the binding signal is 1.02 fold enrichment (6-mer frequency, TF over GST control).
Still for that read-out and setting: next, AAGACA: 1 fold enrichment (6-mer frequency, TF over GST control); CCTGTC: 1.01 fold enrichment (6-mer frequency, TF over GST control).

A further assay concerns the target T3, EHF (Homo sapiens, UniProt Q9NZC4 1-300).
T3 sequence: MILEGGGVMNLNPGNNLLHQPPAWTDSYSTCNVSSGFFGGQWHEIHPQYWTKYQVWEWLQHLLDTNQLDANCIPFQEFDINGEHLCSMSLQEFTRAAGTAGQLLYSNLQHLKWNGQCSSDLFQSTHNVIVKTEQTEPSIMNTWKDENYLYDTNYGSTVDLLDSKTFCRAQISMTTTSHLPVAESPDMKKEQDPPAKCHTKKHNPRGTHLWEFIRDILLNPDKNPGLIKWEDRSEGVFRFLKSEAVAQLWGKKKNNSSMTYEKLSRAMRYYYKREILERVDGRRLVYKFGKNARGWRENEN
Described as above. The note with it: protein: recombinant; tags: N-terminal GST; dsDNA, one strand shown. Summed up: as §1
For the sequence GAACAG, the binding signal is 1.03 fold enrichment (6-mer frequency, TF over GST control).
Still for that read-out and setting: in the case of CGGTAA it was 1.01 fold enrichment (6-mer frequency, TF over GST control); in that of GGCCAC, 1.03 fold enrichment (6-mer frequency, TF over GST control); in that of GCTGTC, 1 fold enrichment (6-mer frequency, TF over GST control).

In a further assay the target is SPIB (Homo sapiens, UniProt Q01892 1-262). Described as above. The note with it: protein: recombinant; tags: N-terminal GST; dsDNA, one strand shown. Summed up:
as §1
Consider GAACAG, for which the binding signal is 1.03 fold enrichment (6-mer frequency, TF over GST control).
Turning to CAGTTT, the binding signal was 1.03 fold enrichment (6-mer frequency, TF over GST control).
AAGACA: the binding signal is 1.02 fold enrichment (6-mer frequency, TF over GST control).
Same read-out and setting: in the case of GGTTGC it was 1 fold enrichment (6-mer frequency, TF over GST control).
As to CGGTAC, the binding signal was 1.06 fold enrichment (6-mer frequency, TF over GST control).

For another assay, the target named is T4, ELK3 (Homo sapiens, UniProt P41970 1-407).
T4 sequence: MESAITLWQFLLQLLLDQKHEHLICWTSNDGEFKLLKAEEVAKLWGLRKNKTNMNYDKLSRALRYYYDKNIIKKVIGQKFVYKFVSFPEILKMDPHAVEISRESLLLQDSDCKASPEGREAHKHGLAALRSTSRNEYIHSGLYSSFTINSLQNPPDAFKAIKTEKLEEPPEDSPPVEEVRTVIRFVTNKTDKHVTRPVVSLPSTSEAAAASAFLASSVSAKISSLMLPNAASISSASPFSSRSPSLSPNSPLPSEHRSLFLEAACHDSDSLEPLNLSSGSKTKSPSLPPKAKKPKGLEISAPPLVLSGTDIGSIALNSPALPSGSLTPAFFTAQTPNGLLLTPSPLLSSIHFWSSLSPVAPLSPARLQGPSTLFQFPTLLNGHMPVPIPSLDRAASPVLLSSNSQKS
The assay is described as above. The note with it: protein: recombinant; tags: N-terminal GST; dsDNA, one strand shown. Summed up:
as §1
As to CAGCAA, the binding signal was 1.01 fold enrichment (6-mer frequency, TF over GST control).
With AAGGGG, the binding signal was 1.05 fold enrichment (6-mer frequency, TF over GST control).
For the sequence CAGTTT, the binding signal is 1.04 fold enrichment (6-mer frequency, TF over GST control).
On the same count and under the same terms, next, GCGCTA: 1.13 fold enrichment (6-mer frequency, TF over GST control); AAGACA: 1.01 fold enrichment (6-mer frequency, TF over GST control).

In a further assay the target is T5, FEV (Homo sapiens, UniProt Q99581 1-238).
T5 sequence: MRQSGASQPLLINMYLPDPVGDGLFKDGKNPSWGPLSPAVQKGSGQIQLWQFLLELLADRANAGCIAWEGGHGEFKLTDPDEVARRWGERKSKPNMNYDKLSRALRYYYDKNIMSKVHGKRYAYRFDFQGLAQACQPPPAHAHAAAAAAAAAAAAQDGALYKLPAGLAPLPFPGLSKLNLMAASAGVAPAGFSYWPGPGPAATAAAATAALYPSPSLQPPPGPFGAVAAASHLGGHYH
Described as above. The note with it: protein: recombinant; tags: N-terminal GST; dsDNA, one strand shown. The method in brief:
as §1
For AGGACT, the binding signal is 1.01 fold enrichment (6-mer frequency, TF over GST control).
Same read-out and setting: next, GGCCAC: 1.05 fold enrichment (6-mer frequency, TF over GST control).
Still for that read-out and setting: in the case of CGGTAC it was 1.05 fold enrichment (6-mer frequency, TF over GST control).

The target in a further assay is ETV1 (Homo sapiens, UniProt P50549 1-477). The description is as above. The note with it: protein: recombinant; tags: N-terminal GST; dsDNA, one strand shown. Summed up:
as §1
On to CGCGGT, for which the binding signal is 1.03 fold enrichment (6-mer frequency, TF over GST control).
As for GTCTGT, the binding signal was 1.01 fold enrichment (6-mer frequency, TF over GST control).
As to AAGGGG, the binding signal is 1.07 fold enrichment (6-mer frequency, TF over GST control).
The same measure, in the same setting: in the case of CGGTAC it was 1.01 fold enrichment (6-mer frequency, TF over GST control); in that of GGTGCT, 1.08 fold enrichment (6-mer frequency, TF over GST control).

The next assay has as its target T6, ERF (Homo sapiens, UniProt P50548 1-548).
T6 sequence: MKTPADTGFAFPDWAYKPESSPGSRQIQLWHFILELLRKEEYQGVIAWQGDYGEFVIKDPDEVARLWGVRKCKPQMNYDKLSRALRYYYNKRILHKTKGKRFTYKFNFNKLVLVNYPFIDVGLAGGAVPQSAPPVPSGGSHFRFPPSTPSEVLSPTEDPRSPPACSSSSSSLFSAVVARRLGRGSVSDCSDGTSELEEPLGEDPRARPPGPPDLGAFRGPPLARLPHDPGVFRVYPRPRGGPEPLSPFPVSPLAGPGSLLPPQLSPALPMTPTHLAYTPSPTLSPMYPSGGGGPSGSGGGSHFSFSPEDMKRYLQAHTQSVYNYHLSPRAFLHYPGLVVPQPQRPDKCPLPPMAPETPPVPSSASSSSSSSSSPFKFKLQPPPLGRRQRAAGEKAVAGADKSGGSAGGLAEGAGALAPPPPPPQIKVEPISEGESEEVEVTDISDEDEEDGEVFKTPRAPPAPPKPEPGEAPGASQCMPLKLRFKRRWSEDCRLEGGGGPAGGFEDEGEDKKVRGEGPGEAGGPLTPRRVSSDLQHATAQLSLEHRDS
Described as above. The note with it: protein: recombinant; tags: N-terminal GST; dsDNA, one strand shown. Summed up: as §1
For GCAACG, the binding signal was 1.01 fold enrichment (6-mer frequency, TF over GST control).
Still for that read-out and setting: in the case of GACAAA it was 1.06 fold enrichment (6-mer frequency, TF over GST control).
As to GTGGAC, the binding signal was 1.03 fold enrichment (6-mer frequency, TF over GST control).
Still for that read-out and setting: next, GGGCTG: 1.03 fold enrichment (6-mer frequency, TF over GST control); GACGAT: 1.02 fold enrichment (6-mer frequency, TF over GST control); TGGGCC: 1.03 fold enrichment (6-mer frequency, TF over GST control).
On the same count and under the same terms, next, CAGCAA: 1.04 fold enrichment (6-mer frequency, TF over GST control).
